From PubChem BioAssay AID504690 (Sanford-Burnham Center for Chemical Genomics, 2011) come the findings set out here.

The whole screen tested about 350,000 compounds, of which about 2,700 (0.77%) were called active. The sample holds actives, similar compounds and a random draw of the others, so the mix is not that of the screen. Unmarked numbers belong to inactive results.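 Rule for the calls: active = inhibition reaching at least a set limit at 20 µM in the primary screen (cut at about 59% in these data); inactive = the rest.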

The assay relates to glucose-6-phosphate dehydrogenase-6-phosphogluconolactonase (Plasmodium falciparum 3D7). The assay is described as follows: PfG6PD enzyme inhibitors, primary screen, biochemical, fluorescence intensity, uHTS (AID 504690).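 Note: 0% = DMSO wells with substrate and 100% = DMSO wells lacking glucose-6-phosphate.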 Conditions: PfGluPho enzyme, NADPH resazurin-diaphorase fluorescence; at 20 µM; active compounds read high. In general terms: The colour change of resazurin is a common sign of viable cells or microbes.
With `Cn1c(N)cc(=O)n(C)c1=S`, the inhibition is -4.84%.

In the case of `CC1=CC(C)(C)Nc2ccc(OC(=O)CN3C(=O)C4CCCCC4C3=O)cc21` (stereo not drawn), the inhibition was 70.6% (active).

On to `CC(=O)Nc1ccc(NC(=O)CCN2C(=O)C3CC=CCC3C2=O)cc1` (stereo not drawn), for which the inhibition is -13%.

Regarding `Cc1c(NC(=O)CSc2cccc3cccnc23)c(=O)n(-c2ccccc2)n1C`, the inhibition was 6.71%.

For `CCCCN1CC(C)(C)[C@H](CC(=O)Nc2ccc(Br)cc2)C1=O`, the inhibition is 21.2%.

In the case of `O=C(Cc1ccccc1)N/N=C/c1ccc(Cl)cc1Cl`, the inhibition was 8.79%.

With `CCN(CCCCOC(=O)c1ccc(OC)c(OC)c1)C(C)Cc1ccc(OC)cc1` (stereo not drawn), the inhibition is -1.86%.

For the compound `Cn1c(SCC(=O)Nc2ccc(Br)cc2F)nnc1-c1ccco1`, the inhibition was -4.98%.

For `CCOC(=O)C(NC(C)=O)C(=O)Nc1ccc(OC)cc1` (stereo not drawn), the inhibition is -2.17%.

Consider `CC(C)c1cc(C(N)=O)c(NC(=O)c2cccc(COc3ccc(Br)cc3)c2)s1`, for which the inhibition was 17.7%.

`C[C@H]1CN([C@@H](C)CO)C(=O)c2cc(Br)cnc2O[C@H]1CN(C)S(=O)(=O)c1cccs1`: the inhibition was 9.15%.

Consider `Cc1cccc(C(=O)Nc2nnc(S(=O)(=O)N3CCCCCC3)s2)c1`, for which the inhibition is 95.7% (active).

On to `CC(C)(C)NC(=O)COc1ccc(CNc2ccc3[nH]c(=O)[nH]c3c2)cc1`, for which the inhibition is 94.7% (active).

With `Cc1ccc2nnn(Cc3cccc(C(C)(C)C)c3O)c2c1`, the inhibition is 4.75%.

As to `Cc1nc2ccc(NC(=O)c3cccc(S(=O)(=O)N4CCOCC4)c3)cc2s1`, the inhibition was 19.6%.

In the case of `COc1ccccc1C(=O)N/C(=C/c1ccco1)C(=O)Nc1ccc(C(=O)O)cc1`, the inhibition is 7.16%.

Turning to `CC(=O)N1CC[n+]2c(-c3ccc([N+](=O)[O-])cc3)csc21`, the inhibition is 60.6% (active).

Consider `COc1ccc(-n2cnc3cc(NCc4ccco4)ccc32)cc1`, for which the inhibition was 23.7%.

`O=C(C1CCC1)N1CCN(c2ccccc2)CC1`: the inhibition was -11.2%.

Consider `CCc1cc(C(N)=O)c(NC(=O)c2ccc(OC)cc2)s1`, for which the inhibition is 63.8% (active).

With `Cc1nc([N+](=O)[O-])nn1C12CC3CC(CC(Br)(C3)C1)C2`, the inhibition is 71% (active).

With `C=C(C)CNC(=S)N/N=C/c1ccccc1OCC(=O)O`, the inhibition was 3.17%.

For `Oc1[nH]c2ccccc2c1N=Nc1c(F)c(F)c(F)c(F)c1F`, the inhibition was 0.03%.

As for `N/C(=N\OS(=O)(=O)c1cccc([N+](=O)[O-])c1)c1ccncc1`, the inhibition was -9.59%.

On to `O=C1C=CC(=O)N1c1ccc(N2CCCCC2)cc1`, for which the inhibition is 59.2% (active).

Turning to `Cc1ccc2nc(-c3ccc(Br)cc3)cn2c1`, the inhibition was 91.8% (active).

With `O=C(O)C1CCCCC1C(=O)N1CCN(S(=O)(=O)c2ccc(F)cc2)CC1` (stereo not drawn), the inhibition was -3.01%.

In the case of `CN1C2CCC1CC(NC(=O)c1ccc([N+](=O)[O-])cc1)C2` (stereo not drawn), the inhibition was -5.81%.

Turning to `CCOC(=O)c1cnn2c(SC)ncnc12`, the inhibition is 5.86%.

As for `O=C(Nc1ccccc1C(=O)N1CCOCC1)C1CCC(=O)N1C1CCCC1` (stereo not drawn), the inhibition was -1.14%.

As to `COc1cc(CNC2CCCC2)c(Br)cc1OCc1ccccc1`, the inhibition is -14.8%.

As for `Cc1ccc(OCCNC(=O)CNC(=O)c2ccc(C)c(C)c2)cc1`, the inhibition is -19.6%.

As to `COc1ccc(CCN=C2SCC(=O)N2Cc2ccccc2)cc1OC`, the inhibition is -8.19%.

As for `O=C(O)C1CCN(c2ccc([N+](=O)[O-])cc2[N+](=O)[O-])CC1`, the inhibition was -6.12%.

As to `CCCCC1=CC2=CC(=O)C(C)(OC(=O)CC)C(=O)C2=CN1CCCOC(C)C` (stereo not drawn), the inhibition is 34.2%.

Take `OC(CNC1CCCC1)COc1ccc(F)cc1` (stereo not drawn): the inhibition is 11.3%.

Consider `O=[N+]([O-])c1ccc(COc2ccccc2CN2CCOCC2)cc1`, for which the inhibition is 36.1%.

For `CCOC(=O)Cc1ncccc1C(=O)Nc1ccc(OC(F)(F)F)cc1`, the inhibition is -20.5%.

As to `COCCOC(=O)c1sc(=S)n(CCOC)c1N`, the inhibition is 25.1%.

For the compound `O=C(NCC1CCCO1)c1cc2c(s1)CCCC2` (stereo not drawn), the inhibition is 14%.

On to `O=C(NC1CCc2ccccc21)C12CN(Cc3ccccc3)CC1C(c1cccc([N+](=O)[O-])c1)=NO2` (stereo not drawn), for which the inhibition is 3.16%.

`Cc1ccc2oc(=O)ccc2c1`: the inhibition is -9.67%.

`COc1ccc(CCC(=O)N2CCN(S(=O)(=O)c3ccc(OC)cc3)CC2)cc1`: the inhibition is -10.5%.

As to `O=C(N/N=C\c1cccc(Br)c1)c1ccccc1-n1cccc1`, the inhibition was 77.6% (active).

As to `COc1ccc(NC(=O)COC(=O)CNC(=O)C2CCCCC2)cc1`, the inhibition is -2.97%.

Consider `O=C(c1ncn2c1c(=O)[nH]c1ccccc12)N1CCc2ccccc2C1`, for which the inhibition was 8.24%.

Consider `COc1ccccc1CN1CC(C(=O)NCCc2cn[nH]c2)CCC1=O` (stereo not drawn), for which the inhibition is -1.62%.

`O=C(COC(=O)c1ccc([N+](=O)[O-])o1)NC12CC3CC(CC(C3)C1)C2`: the inhibition was 23.2%.

`CCOC(=O)Cn1c2c(c(-c3ccccc3OC)cc1=O)CCCC2`: the inhibition was 10.3%.

As for `O=C1/C(=C\c2ccc([N+](=O)[O-])cc2)CS(=O)(=O)C/C1=C/c1ccc([N+](=O)[O-])cc1`, the inhibition is 77.6% (active).

On to `CCN1CCCC1CNC(=O)c1ccc2c(c1)NC(=O)/C(=C\c1ccccc1F)S2` (stereo not drawn), for which the inhibition was 127% (active).

Take `C=CCn1c(SCC(N)=O)nnc1-c1cc2c(s1)CCC(CC)C2` (stereo not drawn): the inhibition was 2.97%.

Consider `COC(=O)/C=C\C(=O)Nc1cccc([N+](=O)[O-])c1`, for which the inhibition is 45.2%.

As a reminder, the inhibition is the drop in the measured response relative to a control, in per cent.
